The sample as a whole holds a higher share of hits than the screen did.
ERp5 inh – blocks human ERp5 reductase activity on insulin; Q15084; ERp5 insulin aggregation, absorbance 650 nm, 90 min; inhibition, % at 9.99 µM; hit rate 0.05% among 350,000; AID 651711;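 active = mean replicate inhibition above about 25%, with every replicate also reaching it, limit read from the data, passing the limit was not always enough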
PglD DTNB – inhibitors of Campylobacter jejuni PglD acetyltransferase | AID 602405 | inhibition, % at 12.5 µM | hit rate 0.098% among 360,000 | purified PglD enzyme, DTNB colorimetric CoA detection; in the data active = inhibition above about 16%, passing the limit was not always enough
ARNT-TACC3 inh – disruptors of human ARNT/TACC3 interaction; inhibition, % at 9.99 µM; hit rate 0.66% among 390,000; Q9Y6A5; AlphaScreen His-ARNT PAS-B/GST-TACC3 binding, luminescence; TACC3 fragment carries E629A point mutation;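 active = mean inhibition of replicates at least 50% and at least half of replicates each reaching 50%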
NRP1-CendR mod – modulators of CendR peptide binding to human neuropilin-1; O14786; AID 602438; hit rate 0.85% among 360,000; inhibition, % at 25 µM; FAM-RPARPAR peptide binding to NRP-1, fluorescence polarization;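 active = inhibition or corrected inhibition above about 18%, plus a signal ratio from 0.5 to 1.5, limit read from the data, passing the limit was not always enough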
Target sequence (O14786 whole entry, looked up): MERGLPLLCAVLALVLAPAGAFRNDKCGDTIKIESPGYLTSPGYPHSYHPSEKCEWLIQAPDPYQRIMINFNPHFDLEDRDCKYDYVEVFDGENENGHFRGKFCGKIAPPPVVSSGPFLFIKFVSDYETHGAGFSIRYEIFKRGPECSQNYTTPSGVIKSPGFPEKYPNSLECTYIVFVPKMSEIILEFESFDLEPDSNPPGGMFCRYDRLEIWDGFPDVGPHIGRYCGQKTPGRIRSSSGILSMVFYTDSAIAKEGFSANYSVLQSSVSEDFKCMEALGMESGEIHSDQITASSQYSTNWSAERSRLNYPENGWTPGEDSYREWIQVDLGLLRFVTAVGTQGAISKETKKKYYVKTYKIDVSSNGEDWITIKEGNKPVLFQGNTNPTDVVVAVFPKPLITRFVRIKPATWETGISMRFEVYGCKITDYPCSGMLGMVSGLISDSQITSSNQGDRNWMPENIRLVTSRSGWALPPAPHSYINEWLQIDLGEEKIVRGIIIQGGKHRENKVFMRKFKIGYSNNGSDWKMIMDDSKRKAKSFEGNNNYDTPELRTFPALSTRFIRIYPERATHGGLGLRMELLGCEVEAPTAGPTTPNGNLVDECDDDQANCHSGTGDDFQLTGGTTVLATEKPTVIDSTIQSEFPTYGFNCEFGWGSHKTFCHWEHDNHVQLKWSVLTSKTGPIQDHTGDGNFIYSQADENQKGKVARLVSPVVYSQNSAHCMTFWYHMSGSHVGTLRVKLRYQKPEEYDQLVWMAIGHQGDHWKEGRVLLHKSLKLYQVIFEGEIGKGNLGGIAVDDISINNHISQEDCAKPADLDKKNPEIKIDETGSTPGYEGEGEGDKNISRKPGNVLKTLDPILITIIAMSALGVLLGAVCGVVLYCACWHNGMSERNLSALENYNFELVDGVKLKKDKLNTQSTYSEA
ALR H2O2 inh – human ALR oxidase inhibition via reduced H2O2. P55789. purified ALR, DTT oxidation, H2O2 HRP-luminol luminescence. inhibition, % (test concentration not listed). hit rate 3.8% among 290,000;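 active = mean replicate inhibition above about 79%, with every replicate also reaching it, limit read from the data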
PDI turbidity – PDI (human) enzyme inhibition; P07237; PDI insulin aggregation turbidity, A650, 90 min; inhibition, % at 10 µM; hit rate 0.052% among 350,000; AID 588391;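 active = mean inhibition across replicates of 30% or more, whatever share of single replicates reach that level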
ARNT Alpha ctr-1 – counter-screen for ARNT/TACC3 inhibitors: AlphaScreen artifacts; shares compounds with ARNT-TACC3 inh; His-ARNT PASB-GST AlphaScreen artifact counter-screen, luminescence; AC50, µM (series often up to 68 µM); hit rate 50% among 1,200; AID 651705;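 active = every separate test run was called active for a drop in luminescence, with AC50 within twice the top valid dose, actives reach about 71 µM in these data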
ARNT Alpha ctr-2 – AlphaScreen artifact flagged for ARNT-TACC3 inhibitors | shares compounds with ARNT-TACC3 inh | Dual-tagged His-ARNT PASB-GST AlphaScreen artifact counter-screen | AC50, µM | hit rate 70% among 45 | AID 720564;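 active = luminescence drop, with half-maximal potency fitted within twice the sample's top valid dose, cut at about 70 µM in these data; inactive = the rest, including signal moving the wrong way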
Numbers stand for hits; n = inactive; u = inconclusive; x = not tested or not shown; + = active, no number.

SMILES | ERp5 inh | PglD DTNB | ARNT-TACC3 inh | NRP1-CendR mod | ALR H2O2 inh | PDI turbidity | ARNT Alpha ctr-1 | others
Cc1noc(C)c1S(=O)(=O)Nc1ccc2c(c1)C(=O)N([C@@H](C)CO)C[C@@H](C)[C@H](CN(C)C(=O)CCCN(C)C)OCCCC[C@@H](C)O2 | x | n | n | x | x | x | x
O=C(NCC(c1cccnc1)N1CCN(c2ccc(F)cc2)CC1)OCc1ccccc1 (centres undefined) | x | x | n | n | n | n | x
O=C(N[C@H]1CC[C@H](CCn2cc(-c3ccccn3)nn2)O[C@H]1CO)c1ccncc1 | n | n | 66.1 | x | x | x | 38.5µM
Cn1cnc(S(=O)(=O)N[C@@H]2CC[C@H](CC(=O)Nc3ccc(-c4ccccc4)cc3)O[C@@H]2CO)c1 | n | n | n | x | x | x | x
Cc1ccc(C)c(NC(=O)CSc2cccc3cccnc23)c1 | n | n | n | n | n | n | x
CC(=O)Nc1ccc(N/C(=N\S(=O)(=O)c2ccccc2)c2ccccc2)cc1 | n | n | n | n | n | n | x
COc1cc(C2Nc3ccccc3C(=O)N2NS(C)(=O)=O)c([N+](=O)[O-])cc1OC (centres undefined) | n | n | + | n | n | n | n
CC=Cc1ccc2n(c1=O)C[C@@H]1[C@@H](CO)[C@H](C(=O)N3CCOCC3)N(Cc3ccccc3OC)[C@H]21 (mixture of isomers) | n | n | n | x | x | x | x
Cc1ccc(S(=O)(=O)CCc2nnc(NC(=O)c3ccccn3)s2)cc1 | x | n | 73 | n | n | n | 34µM
COc1ccc(/C=C/C(=O)NC(=S)NNC(=O)Cc2cccs2)cc1OC | x | n | x | n | n | n | x
C/C(=N\NC(=O)c1ccc(C)cc1)c1c(C)[nH]n(-c2ccccc2)c1=O | n | n | x | n | n | n | x
O=C(CSc1ccc(-c2ccccn2)nn1)Nc1cccc(F)c1 | n | n | 74 | n | n | n | 12µM
O=C(C[C@@H]1C[C@@H]2c3cc(NC(=O)NC4CCCC4)ccc3O[C@@H]2[C@@H](CO)O1)NCc1cccnc1 | n | x | x | x | x | x | x
COc1ccc(NC(=O)CSc2n[nH]c(-c3ccccn3)n2)cc1 | n | n | 58 | n | n | n | 6.9µM
C[C@H](CO)N1C[C@H](C)[C@H](CN(C)Cc2cccc(C(=O)O)c2)Oc2ncc(C#CCN(C)C)cc2C1=O | n | n | n | x | x | x | x
CN(C)CCNC(=O)c1cc(-c2ccccc2)on1 | x | x | x | x | x | x | n
CCCC#Cc1ccc2c(c1)O[C@H](CN(C)C)[C@@H](C)CN([C@H](C)CO)S2(=O)=O | n | n | n | x | x | x | x
O=C(CSc1cccc2cccnc12)N/N=C/c1ccncc1 | n | x | 62 | n | n | n | n
c1ccc(CSc2ccc(-c3ccccn3)nn2)nc1 | n | x | 64 | n | n | n | 9.1µM
CO[C@@H]1CN(C)C(=O)c2ccc(NC(=O)Nc3cccc(F)c3)cc2OC[C@H](C)NC[C@H]1C | n | n | n | x | x | x | x
CO[C@@H]1CN(C)C(=O)c2cc(NS(C)(=O)=O)ccc2OC[C@@H](C)N(C(=O)C2CC2)C[C@H]1C | n | n | n | x | x | x | x
CCCCC(=O)NC(c1cccs1)c1cc(Cl)c2cccnc2c1O (centres undefined) | n | x | n | n | n | n | x
O=C(N[C@H]1CC[C@@H](CCn2cc(-c3ccccn3)nn2)O[C@@H]1CO)c1ccncc1 | n | n | 66.3 | x | x | x | 31.2µM
O=C(CSc1nc(Cc2ccccc2)nc2ccccc12)Nc1ccc2c(c1)OCCO2 | n | n | n | n | n | n | x
CC(=O)Nc1ccc2nc3ccccc3nc2c1 | n | x | 32 | n | x | n | n
SMILES | ERp5 inh | PglD DTNB | ARNT-TACC3 inh | NRP1-CendR mod | ALR H2O2 inh | PDI turbidity | ARNT Alpha ctr-1 | others
CC(=O)c1cccc(NC(=O)N2CCCC2C(=O)NCc2ccccc2)c1 (centres undefined) | x | n | 21 | n | n | n | n
C[C@@H]1CN([C@H](C)CO)C(=O)c2cccc(NC(=O)c3ccncc3)c2O[C@@H]1CN(C)Cc1ccc(-c2ccccc2)cc1 | u | n | + | x | x | x | n
OCCN(C=NC1=NN(c2cccc(C(F)(F)F)c2)CC1)CCO | x | x | n | n | x | n | x
O=C(Nc1cccc(F)c1)c1cccnc1NCCc1ccccc1 | x | x | + | n | n | n | n
Oc1c(C(c2ccccn2)N2CCCCC2)cc(Cl)c2cccnc12 (centres undefined) | n | n | 69 | n | 83 | n | 8.1µM
C[C@H](CO)N1C[C@H](C)[C@H](CN(C)C(=O)C2CC2)Oc2cc(C3=CCCCC3)ccc2S1(=O)=O | n | n | n | x | x | x | x
COc1ccccc1NC(=O)CSc1n[nH]c(-c2ccccn2)n1 | n | x | 61 | n | n | n | 11µM
O=C(O)c1cc2c(cn1)[nH]c1ccccc12 | n | n | 75 | n | n | n | 9.7µM
Cc1ccc(SCC(=O)c2ccc(CC(=O)O)s2)cc1 | n | n | x | n | x | n | x
COc1ccc(NC(=O)Nc2ccc3c(c2)C(=O)N([C@@H](C)CO)C[C@H](C)[C@H](CN(C)Cc2ccncc2)OCCCC[C@@H](C)O3)cc1 | n | n | n | x | x | x | x
C[C@H]1CN([C@@H](C)CO)C(=O)c2cccc(NC(=O)Nc3ccc(F)cc3)c2O[C@H]1CN(C)C(=O)NC1CCCCC1 | n | n | n | x | x | x | x
CCCNC(=O)N[C@@H]1CC[C@@H](CC(=O)NCCc2ccccc2)O[C@@H]1CO | n | n | n | x | x | x | x
c1ccc(-c2ccc(CNc3nc(-c4ccccn4)nnc3-c3ccccc3)cc2)cc1 | x | x | x | x | x | x | 3.4µM
COc1ccc(Br)cc1CNc1ccc(O)cc1 | x | n | 14 | n | 98 | n | 53µM
COc1ccc(-c2oc3cc(O)c(OC)c(O)c3c(=O)c2OC)cc1O | n | x | 56 | n | x | n | n
COc1ccc2nc(-c3ccccn3)[nH]c2c1 | n | n | 40 | n | n | n | n
Cc1ccc(S(=O)(=O)CCc2nnc(NC(=O)c3ccccc3)s2)cc1 | x | x | x | x | x | x | x | ARNT Alpha ctr-2=n
O=C(COC(=O)c1ccc([N+](=O)[O-])s1)NCCc1ccccc1 | n | n | 50 | n | n | n | n
CN(C)CCCNC(=O)c1ccc(-c2cc(O)c3ncccc3c2)cc1 | n | n | 59.7 | n | n | n | 13.8µM
COc1ccc(-n2c(CCc3ccccc3)n[nH]c2=S)cc1 | n | n | n | n | n | n | x
COc1cccc(CNC(=O)C2CCN(S(=O)(=O)c3ccc4c(c3)CCC(=O)N4)CC2)c1 | n | n | n | n | n | n | x
C=CCNC(=O)c1ccc2nc(-c3ccccc3)c(-c3ccccc3)nc2c1 | x | n | n | n | n | n | x
O=C(N[C@@H]1CC[C@@H](CCn2cc(-c3ccccn3)nn2)O[C@@H]1CO)c1ccncc1 | n | n | 77.0 | x | x | x | 38.1µM
C[C@H](CO)N1C[C@H](C)[C@H](CN(C)C(=O)[C@@H](Cc2ccccc2)N(C)C)OCc2ccccc2-c2ccccc2C1=O | n | n | n | x | x | x | x
O=C(N/N=C/c1cc(Br)ccc1OC(=O)c1ccc(Br)cc1)c1ccncc1 | n | n | 61 | n | n | n | 56µM
N#Cc1ccc(C(=O)Nc2nnc(-c3ccco3)o2)cc1 | n | x | 40 | n | x | n | n
CCCCCc1cc(=O)oc2c(C(CCN3CCCC3)c3ccc(N(C)C)cc3)c(OC)cc(OC)c12 (centres undefined) | n | n | 51 | n | x | n | 9.6µM
